Rab9 promoter act – qHTS Assay for Rab9 Promoter Activators | Huh7 Rab9 promoter-luciferase reporter, luminescence, 24 h | Potency, µM (titrated, usually from 9.22 µM), actives largely listed as activators | 2.8% of 320,000 active | AID 485297, 2010; also: nearly all actives have a fitted effect of over 60% in size
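Promoter activation is measured as luciferase luminescence in Huh7 cells stably transfected with a Rab9 promoter–luciferase construct, following 24 h compound exposure at 37 °C and 10 min reagent incubation at ambient temperature.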
Luc counter – Counterscreen for Luciferase (Kinase-Glo TM) Inhibition | 0.28% of 200,000 active | Luciferin 4-monooxygenase (Photuris pensylvanica), Q27757 | Potency, µM (titrated, usually from 38.3 µM), actives largely listed as inhibitors | Kinase-Glo luciferase, ATP luminescence, 8 min; also: nearly all actives have a fitted effect of over 60% in size
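Inhibition of Kinase-Glo luciferase light generation was assessed at 10 uM ATP in pH 7.2 imidazole buffer, with luminescence measured after eight minutes at ambient temperature.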
NPC1 promoter act – qHTS Assay for NPC1 Promoter Activators. Huh7 NPC1 promoter luciferase reporter, 24 h. Potency, µM (top dose mostly 9.22 µM), usual class: activators. 2.4% of 320,000 active; also: nearly all actives have a fitted effect of over 60% in size
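Huh7 reporter cells (NPC1 promoter driving luciferase) are dosed with compound for 24 h at 37 °C, 5% CO2; luciferase detection reagent is then added and luminescence measured after 10 min at ambient temperature.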
FLuc counter – qHTS profiling assay for firefly luciferase inhibitor/activator using purifed enzyme and Km concentrations of substrates (counterscreen for miR-21 project) | Luciferin 4-monooxygenase (Photinus pyralis), P08659 | purified FLuc, Km substrates, luminescence inhibition | Potency, µM (titrated, usually from 57.5 µM), most hits filed as inhibitors | 6.9% of 360,000 active | AID 588342, 2011; also: nearly all actives have a fitted effect of over 55% in size
Target sequence (P08659 whole entry, looked up): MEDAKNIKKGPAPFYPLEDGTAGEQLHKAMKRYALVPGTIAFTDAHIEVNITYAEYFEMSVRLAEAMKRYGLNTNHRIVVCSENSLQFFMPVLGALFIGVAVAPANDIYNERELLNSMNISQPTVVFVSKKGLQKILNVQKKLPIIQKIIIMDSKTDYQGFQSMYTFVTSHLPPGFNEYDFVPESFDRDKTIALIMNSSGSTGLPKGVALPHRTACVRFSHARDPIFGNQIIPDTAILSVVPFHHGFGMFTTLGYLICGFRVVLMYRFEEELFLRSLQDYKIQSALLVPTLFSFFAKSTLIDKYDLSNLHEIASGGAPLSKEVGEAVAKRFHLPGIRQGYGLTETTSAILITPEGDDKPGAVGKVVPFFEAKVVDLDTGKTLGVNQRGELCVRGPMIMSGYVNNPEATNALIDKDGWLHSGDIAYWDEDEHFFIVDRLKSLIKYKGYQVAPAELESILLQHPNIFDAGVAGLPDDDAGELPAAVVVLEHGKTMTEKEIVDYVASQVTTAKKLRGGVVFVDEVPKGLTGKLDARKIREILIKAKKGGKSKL
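Purified P. pyralis luciferase (10nM final) with 10uM D-luciferin and 10uM ATP (Km levels) in 50mM Tris acetate pH 7.5, 10mM Mg acetate, 0.01% Tween-20, 0.05% BSA; qHTS 6-point titration, ~60 µM downward; luminescence read.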
SMN2 splice enh – qHTS Assay for Enhancers of SMN2 Splice Variant Expression; 2.8% of 210,000 active; HEK293 SMN2-luciferase splicing reporter, luminescence, 30-36 h; Potency, µM (top dose mostly 46.1 µM), actives largely listed as activators; AID 1458, 2008; also: nearly all actives have a fitted effect of over 55% in size
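HEK293 cells carry an SMN2 […]–luciferase reporter in which exon 7 inclusion puts luciferase in frame. Cells were plated 10-12 h before compound addition, then incubated 30-36 h at 37C. ONE-Glo luminescence was read; sodium butyrate at 4.5 mM final served as control.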
ELG1 genotoxic – qHTS screen for small molecules that induce genotoxicity in human embryonic kidney (HEK293T) cells expressing luciferase-tagged ELG1; Potency, µM (highest dose often 46 µM), most hits filed as activators; AID 504466, 2011; 1.3% of 330,000 active; HEK293T ELG1-luciferase reporter, luminescence, 16 h; also: nearly all actives have a fitted effect of over 60% in size
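Luminescence read-out: rising ELG1-luciferase signal, reflecting elevated ELG1 protein under genetic stress, flags genotoxic compounds. Cells were treated for 16 hr at 37 °C before ONE-Glo detection.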
Hits are given with their value; - = inactive; ? = inconclusive; . = no result given; [ ] = remark or other dose. Sampled rows, rich in hits. Any-hit rate of the full collection: about 7.3%. Calls follow the shape of the dose curve; as a rule, active = well fitted curve in the direction sought with a large enough effect; inconclusive = small, poorly fitted or top-dose-only effect, or another doubt; inactive = no such curve, though single readings can be large; an effect the other way counts as inactive or inconclusive.

SMILES | Rab9 promoter act | Luc counter | NPC1 promoter act | FLuc counter | SMN2 splice enh | ELG1 genotoxic
O=C(Nc1nccs1)C(Cl)(Cl)Cl | - | - | - | - | - | -
CCOc1ccccc1-n1c(O)c(C=Nc2ccc(N(CC)CC)cc2)c(=O)[nH]c1=O | - | - | - | 19µM | - | -
Cn1c(O)c(/C=N/c2ncccn2)c(=O)n(C)c1=O | - | - | - | - | - | -
COc1ccccc1N(CC(=O)NC1CCCC1)C(=O)c1cnn(C(C)C)c1 | ? | - | ? | 15µM | ? | -
O=[As](O)(O)c1ccc(N=Nc2ccc(O)cc2)cc1 | - | -[7.66 µM] | - | 13µM | -[9.22 µM] | -
Oc1ccc([C@H](O)C2CCCCN2)cc1O (some centres undefined) | . | -[7.66 µM] | . | . | -[9.22 µM] | .
CCNCC(O)c1cccc(O)c1 (centres undefined) | - | . | - | - | . | -
CC1(C)CN=C(Nc2nc3ccccc3s2)S1 | 0.63µM | - | 1.8µM | 3.4µM | 13µM | 5.8µM
N#CC(Cl)Cl | . | . | . | . | - | .
Cc1ccc(N2C(=O)NC(=O)/C(=C\c3ccc([N+](=O)[O-])o3)C2=O)cc1 | - | - | - | 27µM | - | -
ClCC[N+]12CC[N+](CCCl)(CC1)C2 (tested in a mixture with another compound) | . | -[7.66 µM] | . | . | -[9.22 µM] | .
Cn1nnc2cc(NC(=O)Nc3cccc(Cl)c3)ccc21 | 1.41µM | . | 2µM | ? | . | ?
S=C=Nc1cccc2ccccc12 | . | . | . | . | - | .
FC(F)(F)c1ccc(CSc2ccccn2)cc1 | - | . | - | 15µM | . | -
N#CC(C#N)=NNc1ccc(-n2ccc(C(F)(F)F)n2)cc1 | - | . | - | 15µM | . | -
Cc1cc(C(=O)Nc2ccc3c(c2)OCCO3)nn1C(C)(C)C | 3.5µM | . | 4.5µM | 7.6µM | . | ?
O=C(Nc1ccc(Cl)cc1)Nc1nccs1 | - | - | - | 11µM | ? | -
Clc1ccc2sc(C3CCNCC3)nc2c1 | ? | . | ? | 24µM | . | ?
COc1ccc(-c2n[nH]c(=S)n2-c2ccc3c(c2)OCCO3)cc1OC | - | - | - | 12µM | . | ?
O=C(O)c1cccc(Cl)c1 | . | . | . | . | - | .
N#CC(C#N)=NNc1ccc([N+](=O)[O-])cc1 | - | . | - | 17µM | . | -
C=C(Cl)Cl | . | . | . | . | - | .
NNC(N)=S | . | . | . | . | - | .
Cc1ccc(/C=C2\C(=O)NC(=S)N(c3ccc(F)cc3)C2=O)o1 | - | . | - | ? | . | -
NC(Cc1ccccc1)c1nc2ccccc2[nH]1 (centres undefined) | - | . | - | ? | . | -
SMILES | Rab9 promoter act | Luc counter | NPC1 promoter act | FLuc counter | SMN2 splice enh | ELG1 genotoxic
Cc1ccc(-n2c(O)c(/C=N/NC(=O)c3ccncc3)c(=O)[nH]c2=O)cc1C | - | - | - | - | ? | -
Cc1ccc(OCCOc2cccc(C=C3C(=O)NC(=O)NC3=O)c2)cc1 | 0.32µM | . | 0.32µM | 8.5µM | . | -
COc1cc(C=C2C(=O)NC(=O)NC2=O)ccc1OCc1ccc([N+](=O)[O-])cc1 | - | - | - | 9.5µM | ? | 21µM
O=C(O)c1ccccc1Nc1cccc(C(F)(F)F)c1 | - | - | - | 15µM | - | -
CCBr | . | . | . | . | - | .
O=C(O)[C@@H]1[C@H](C(=O)O)[C@]2(Cl)C(Cl)=C(Cl)[C@@]1(Cl)C2(Cl)Cl | . | -[7.66 µM] | . | . | -[9.22 µM] | .
C[C@@]12Cc3cnc(-c4ccccc4)nc3C[C@@H]1CC[C@@H]1[C@H]3CC[C@@](C)(O)[C@]3(C)CC[C@@H]12 | . | -[7.66 µM] | . | . | -[9.22 µM] | .
CN(C(=O)Oc1ccc(C(C)(C)C)cc1)c1ccccc1 | ? | - | - | 23.9µM | - | ?
Cc1ccc(N2C(=O)NC(=O)/C(=C\c3ccc(N4CCOCC4)cc3)C2=O)cc1 | - | - | - | - | - | -
Cc1cc(N=Nc2ccccc2C)ccc1N | . | . | . | . | 14µM | .
CCCCn1c(=O)c(C(=O)Nc2nc3ccccc3[nH]2)c(O)c2ccccc21 | - | - | - | - | - | ?
C/C=C(/C)C(=O)O[C@H]1C(C)=C2C([C@@H]1OC(=O)CCCCCCC)[C@@](C)(OC(C)=O)C[C@@H](OC(=O)CCC)[C@@]1(O)[C@H]2OC(=O)[C@@]1(C)O (some centres undefined) | . | - | . | . | - | .
COc1ccc(CCN2CCCC(CN(C)C(=O)c3cc(C)oc3C)C2)cc1 (centres undefined) | 2.24µM | . | 2.51µM | 13.5µM | . | 18.3µM
COc1ccc(-n2nc(C(=O)NCC(=O)N3CCC4(CC3)OCCO4)c3ccccc3c2=O)cc1 | ? | . | ? | 1.1µM | . | ?
O=C1C2C3CCC(C3)C2C(=O)N1c1ccc(OS(=O)(=O)c2ccccc2)cc1 (centres undefined) | 1.1µM | - | 3.5µM | 12µM | - | ?
CN(C)C(=O)Oc1c(Cl)cc(Cl)c2ccccc12 | - | - | - | - | - | -
Clc1ccc(C(c2ccccc2Cl)C(Cl)(Cl)Cl)cc1 (centres undefined) | . | . | . | . | - | .
c1ccc2c(c1)CCCC2 | . | . | . | . | - | .
COc1ccc(CNC(=O)c2ccc(C(C)C)cc2)cc1 | 2.24µM | - | 3.55µM | 9.53µM | 12.6µM | ?
CCN(CC)c1ccc(/C=C2\C(=O)NC(=S)N(C)C2=O)o1 | 1.26µM | . | 1.41µM | 9.53µM | . | 20.6µM
CCCOC1CCCN(C(=O)CCc2nnc(Cc3cccc(C)c3)o2)C1 (centres undefined) | 2.8µM | - | ? | 21µM | . | ?
Cc1cc(NC(=O)CCl)on1 | - | - | - | - | - | -
c1cc(OCC2CO2)cc(OCC2CO2)c1 (centres undefined) | . | . | . | . | - | .
Cc1ccc(C(=O)COC(=O)c2cccc(NC(=O)c3ccc(Br)cc3)c2)cc1 | . | . | . | 1.2µM | ? | .
ClC(Cl)=C(Cl)Cl | . | . | . | . | - | .
SMILES | Rab9 promoter act | Luc counter | NPC1 promoter act | FLuc counter | SMN2 splice enh | ELG1 genotoxic
Cc1ccc(C(C)(C)NC(=O)C2CCC(=O)N(C3CCCCCC3)C2)cc1 (centres undefined) | 3.2µM | . | ? | 15µM | . | ?
O=C(Nc1ccc(Br)cc1)c1cccc(S(=O)(=O)N2CCc3ccccc32)c1 | . | . | . | - | - | .
OC[P+](CO)(CO)CO | . | . | . | . | - | .
O=C(c1cc2c(s1)-c1ccccc1OC2)N1CCC2(CC1)OCCO2 | 0.89µM | - | ? | 6.7µM | 5.6µM | ?
COc1ccc2nc(NC(=O)CCc3nc(C4=CCN(C)CC4)no3)sc2c1 | - | - | - | 21µM | - | -
O=C1c2ccccc2C(=O)N1Cc1nc(-c2ccccc2)no1 | - | - | - | ? | - | -
Cc1ccc(NC(=[OH+])c2cc3ccccc3cc2O)c(C)c1.Cc1ccc(NC(=[OH+])c2cc3ccccc3cc2O)c(C)c1.[Ni] | . | -[7.66 µM] | . | . | -[9.22 µM] | .
CN(C)[C@@H]1C(=O)C(C(N)=O)=C(O)[C@]2(O)C(=O)C3=C(O)c4c(O)cccc4[C@](C)(O)[C@H]3C[C@@H]12 | . | -[7.66 µM] | . | . | -[9.22 µM] | .
CCC(=O)c1ccc(OC(=O)N(C)c2ccccc2)cc1 | 2.24µM | - | 2.82µM | ? | 11.2µM | 14.6µM
O=S(=O)(O)F | . | . | . | . | - | .
COc1ccc(N=Cc2c(O)n(C)c(=O)n(C)c2=O)cc1 | - | . | - | 13µM | . | -
O=c1c2ccccc2nc(-c2ccc(-c3ccccc3)cc2)n1-c1ccncc1 | - | - | - | 17µM | - | -
